Tests used:
Assay in all cases: DAPPL (digital affinity profiling via proximity ligation, sequencing); 10 mM Tris-HCl pH 7.5, 50 mM NaCl, 1 mM DTT, 4% glycerol, room temperature, 30 min; GST-TFs on glutathione beads, 16-mer random dsDNA library, 0.1% formaldehyde crosslink after washing; high values mean tight binding
FEV = target: T1, FEV (Homo sapiens, UniProt Q99581 1-238); conditions: protein: recombinant; tags: N-terminal GST; dsDNA, one strand shown
T1 sequence: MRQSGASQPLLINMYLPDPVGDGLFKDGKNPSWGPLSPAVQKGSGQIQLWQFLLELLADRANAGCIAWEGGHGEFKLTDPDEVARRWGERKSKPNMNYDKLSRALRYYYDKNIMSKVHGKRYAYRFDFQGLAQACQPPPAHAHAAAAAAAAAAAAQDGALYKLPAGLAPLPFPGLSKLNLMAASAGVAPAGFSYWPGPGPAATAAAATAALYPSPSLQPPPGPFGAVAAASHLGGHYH
Summary of the method: (§1)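 GST fusions of human transcription factors were expressed in yeast and captured with glutathione beads. Once given DNA barcodes and pooled alongside a tag-only sample, they were incubated for 30 min at room temperature with 200 nmole of a random double-stranded 16-mer DNA library in Tris/NaCl/DTT/glycerol buffer, then washed, crosslinked (0.1% formaldehyde), proximity-ligated, PCR-amplified and sequenced on an Illumina NextSeq500. The binding signal of each hexamer is its read frequency for a factor divided by its frequency for the tag-only sample.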

ETV5 = ETV5 (Homo sapiens, UniProt P41161 1-510); conditions: protein: recombinant; tags: N-terminal GST; dsDNA, one strand shown
Chain of ETV5 (P41161 whole entry): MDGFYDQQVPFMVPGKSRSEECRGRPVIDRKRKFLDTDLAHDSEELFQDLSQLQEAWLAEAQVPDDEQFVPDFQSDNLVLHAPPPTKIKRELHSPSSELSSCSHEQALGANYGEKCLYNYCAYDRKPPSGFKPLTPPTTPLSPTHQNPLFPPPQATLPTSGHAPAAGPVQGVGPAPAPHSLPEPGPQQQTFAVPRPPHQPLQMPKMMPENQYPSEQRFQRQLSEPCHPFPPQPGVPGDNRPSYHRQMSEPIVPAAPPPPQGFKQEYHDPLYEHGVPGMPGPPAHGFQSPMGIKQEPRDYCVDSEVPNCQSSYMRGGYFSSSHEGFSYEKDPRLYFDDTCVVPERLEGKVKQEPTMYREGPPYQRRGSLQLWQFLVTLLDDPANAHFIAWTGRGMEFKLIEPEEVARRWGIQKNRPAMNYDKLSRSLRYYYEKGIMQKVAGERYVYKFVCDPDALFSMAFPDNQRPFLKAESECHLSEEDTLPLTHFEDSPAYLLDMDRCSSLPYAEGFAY
Summary of the method: as §1

HSF1 = HSF1 (Homo sapiens, UniProt Q00613 1-529); conditions: protein: recombinant; tags: N-terminal GST; chain copies: 3; dsDNA, one strand shown
Chain of HSF1 (Q00613 whole entry): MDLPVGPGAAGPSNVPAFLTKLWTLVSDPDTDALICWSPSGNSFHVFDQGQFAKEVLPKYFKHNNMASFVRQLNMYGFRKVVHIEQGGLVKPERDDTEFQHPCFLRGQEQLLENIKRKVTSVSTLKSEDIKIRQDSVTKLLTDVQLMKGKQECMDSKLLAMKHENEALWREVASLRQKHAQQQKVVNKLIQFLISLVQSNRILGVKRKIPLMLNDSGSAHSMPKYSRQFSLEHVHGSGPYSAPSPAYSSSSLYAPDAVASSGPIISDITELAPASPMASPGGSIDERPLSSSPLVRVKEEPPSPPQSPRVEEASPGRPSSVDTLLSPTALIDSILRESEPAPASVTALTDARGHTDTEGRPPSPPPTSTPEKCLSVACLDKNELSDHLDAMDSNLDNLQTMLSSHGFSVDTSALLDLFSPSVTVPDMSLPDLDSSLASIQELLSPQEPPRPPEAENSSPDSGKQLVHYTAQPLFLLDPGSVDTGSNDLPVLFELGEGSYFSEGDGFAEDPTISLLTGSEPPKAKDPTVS
Summary of the method: as §1

SPIC = target: T2, SPIC (Homo sapiens, UniProt Q8N5J4 1-248); conditions: protein: recombinant; tags: N-terminal GST; dsDNA, one strand shown
T2 sequence: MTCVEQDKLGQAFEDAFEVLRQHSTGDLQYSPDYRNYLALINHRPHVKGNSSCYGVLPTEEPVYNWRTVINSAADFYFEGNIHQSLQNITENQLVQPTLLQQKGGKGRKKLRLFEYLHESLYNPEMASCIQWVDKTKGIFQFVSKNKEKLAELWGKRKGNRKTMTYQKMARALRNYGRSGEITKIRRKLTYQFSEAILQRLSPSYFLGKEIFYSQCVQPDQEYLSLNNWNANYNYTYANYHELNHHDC
Summary of the method: as §1

ELF4 = ELF4 (Homo sapiens, UniProt Q99607 1-663); conditions: protein: recombinant; tags: N-terminal GST; dsDNA, one strand shown
Chain of ELF4 (Q99607 whole entry): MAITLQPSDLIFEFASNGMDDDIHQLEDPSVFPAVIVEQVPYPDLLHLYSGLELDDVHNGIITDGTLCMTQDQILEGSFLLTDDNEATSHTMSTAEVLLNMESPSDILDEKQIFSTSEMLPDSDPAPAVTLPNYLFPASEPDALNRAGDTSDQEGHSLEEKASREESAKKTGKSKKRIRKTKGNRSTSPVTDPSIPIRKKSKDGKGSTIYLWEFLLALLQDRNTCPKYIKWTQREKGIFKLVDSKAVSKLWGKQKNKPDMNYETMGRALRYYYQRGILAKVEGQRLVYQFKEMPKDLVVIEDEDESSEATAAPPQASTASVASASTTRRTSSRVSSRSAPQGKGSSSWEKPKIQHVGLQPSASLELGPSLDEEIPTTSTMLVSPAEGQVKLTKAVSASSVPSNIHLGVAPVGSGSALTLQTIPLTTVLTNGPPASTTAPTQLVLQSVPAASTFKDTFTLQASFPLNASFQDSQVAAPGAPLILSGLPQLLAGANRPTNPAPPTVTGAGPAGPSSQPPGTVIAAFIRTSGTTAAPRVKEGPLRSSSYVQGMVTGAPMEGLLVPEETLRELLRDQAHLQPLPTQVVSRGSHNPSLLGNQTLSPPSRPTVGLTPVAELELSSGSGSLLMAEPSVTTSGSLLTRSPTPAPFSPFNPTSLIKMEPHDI
Summary of the method: as §1

ELK4 = target: T3, ELK4 (Homo sapiens, UniProt P28324-2 1-405); conditions: protein: recombinant; tags: N-terminal GST; dsDNA, one strand shown
T3 sequence: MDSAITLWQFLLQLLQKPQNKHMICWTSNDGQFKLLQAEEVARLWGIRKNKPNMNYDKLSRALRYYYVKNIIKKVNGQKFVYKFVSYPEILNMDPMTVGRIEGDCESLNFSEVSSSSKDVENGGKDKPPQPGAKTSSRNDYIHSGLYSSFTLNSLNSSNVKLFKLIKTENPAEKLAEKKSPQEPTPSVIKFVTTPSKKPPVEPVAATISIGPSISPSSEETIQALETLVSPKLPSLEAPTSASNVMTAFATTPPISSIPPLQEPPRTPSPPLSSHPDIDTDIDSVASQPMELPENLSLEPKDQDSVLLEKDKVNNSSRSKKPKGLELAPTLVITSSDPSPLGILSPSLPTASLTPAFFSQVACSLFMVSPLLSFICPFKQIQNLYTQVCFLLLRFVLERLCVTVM
Summary of the method: as §1

ETV2 = target: T4, ETV2 (Homo sapiens, UniProt O00321 1-342); conditions: protein: recombinant; tags: N-terminal GST; dsDNA, one strand shown
T4 sequence: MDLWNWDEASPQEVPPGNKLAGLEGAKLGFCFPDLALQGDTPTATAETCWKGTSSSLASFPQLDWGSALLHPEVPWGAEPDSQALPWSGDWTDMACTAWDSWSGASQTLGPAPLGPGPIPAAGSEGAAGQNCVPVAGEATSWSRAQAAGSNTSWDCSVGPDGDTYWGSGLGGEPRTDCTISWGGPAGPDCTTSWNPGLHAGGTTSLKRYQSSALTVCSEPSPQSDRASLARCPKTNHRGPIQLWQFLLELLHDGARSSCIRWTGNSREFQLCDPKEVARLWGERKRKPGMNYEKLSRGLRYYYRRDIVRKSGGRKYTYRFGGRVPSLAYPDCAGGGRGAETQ
Summary of the method: as §1

ELF3 = target: T5, ELF3 (Homo sapiens, UniProt P78545 1-371); conditions: protein: recombinant; tags: N-terminal GST; dsDNA, one strand shown
T5 sequence: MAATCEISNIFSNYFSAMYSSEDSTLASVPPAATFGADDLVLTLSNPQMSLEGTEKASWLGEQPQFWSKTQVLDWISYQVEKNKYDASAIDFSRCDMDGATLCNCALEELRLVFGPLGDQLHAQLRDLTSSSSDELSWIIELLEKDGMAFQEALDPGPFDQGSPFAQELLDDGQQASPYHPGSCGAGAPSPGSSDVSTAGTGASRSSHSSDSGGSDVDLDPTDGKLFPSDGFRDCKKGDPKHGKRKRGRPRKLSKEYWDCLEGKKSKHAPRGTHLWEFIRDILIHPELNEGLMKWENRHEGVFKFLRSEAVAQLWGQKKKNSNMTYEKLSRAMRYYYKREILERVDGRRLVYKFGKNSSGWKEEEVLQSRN
Summary of the method: as §1

CRX = CRX (Homo sapiens, UniProt O43186 1-299); conditions: protein: recombinant; tags: N-terminal GST; dsDNA, one strand shown
Chain of CRX (O43186 whole entry): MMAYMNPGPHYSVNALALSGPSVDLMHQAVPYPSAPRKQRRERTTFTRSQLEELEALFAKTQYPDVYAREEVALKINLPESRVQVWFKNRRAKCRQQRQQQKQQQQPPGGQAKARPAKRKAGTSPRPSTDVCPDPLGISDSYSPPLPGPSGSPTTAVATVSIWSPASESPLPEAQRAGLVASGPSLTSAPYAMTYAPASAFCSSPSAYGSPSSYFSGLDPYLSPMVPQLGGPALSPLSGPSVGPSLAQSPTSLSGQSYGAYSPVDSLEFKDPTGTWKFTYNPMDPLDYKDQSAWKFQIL
Summary of the method: as §1

AATTGA
binding signal (FEV): 1.11 fold enrichment (6-mer frequency, TF over GST control) | binding signal (ETV5): 1.22 fold enrichment (6-mer frequency, TF over GST control) | binding signal (HSF1): 1.05 fold enrichment (6-mer frequency, TF over GST control) | binding signal (SPIC): 1.1 fold enrichment (6-mer frequency, TF over GST control) | binding signal (ELF4): 1.18 fold enrichment (6-mer frequency, TF over GST control) | binding signal (ELK4): 1.18 fold enrichment (6-mer frequency, TF over GST control) | binding signal (ETV2): 1.18 fold enrichment (6-mer frequency, TF over GST control) | binding signal (ELF3): 1.3 fold enrichment (6-mer frequency, TF over GST control) | binding signal (CRX): 1.1 fold enrichment (6-mer frequency, TF over GST control)
